Laboratory results as given in PubChem BioAssay AID1460 (National Center for Advancing Translational Sciences (NCATS), 2008).
Screen size: about 270,000 compounds; about 5,800 (2.1%) were called active. Roughly 16% stayed inconclusive and do not appear here. Calls come from the whole dose curve; as a rule, active = well fitted inhibition curve with a large enough effect; inconclusive = small, poorly fitted or top-dose-only effect; inactive = flat fitted curve, though single readings scatter. The entries come from a sample that favours actives as a whole. The source holds several records for some structures; these can differ, active in one and inactive in another.

What follows are molecules tested against Microtubule-associated protein tau (Homo sapiens) (UniProt P10636) (assay: qHTS for Inhibitors of Tau Fibril Formation, Thioflavin T Binding). Conditions: recombinant tau K18 P301L (four-repeat tau fragment), heparin-induced fibrillization, ThT fluorescence; series mostly up to 57.4 µM.
Sequence of Microtubule-associated protein tau (Homo sapiens) (P10636 561-689 P618L limits assumed): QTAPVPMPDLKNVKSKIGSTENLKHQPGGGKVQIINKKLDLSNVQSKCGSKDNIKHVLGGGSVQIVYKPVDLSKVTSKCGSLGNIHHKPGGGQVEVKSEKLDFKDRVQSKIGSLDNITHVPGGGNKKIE
Excerpt: NIH Molecular Libraries Probe Production Network [MLPCN]
NIH Chemical Genomics Center [NCGC]
Assay Provider: Carlo Ballatore, University of Pennsylvania
The microtubule-associated protein tau is an abundant protein in the axons of neurons that stabilizes microtubules. With its ability to modulate microtubule dynamics, tau contributes directly or indirectly, to key structural and regulatory cellular functions. Particularly important is the influence tau exerts on axonal transport, which allows signaling molecules, trophic factors and other essential cellular constituents to travel along the axons. Under pathological conditions, tau becomes sequestered into insoluble aggregates called neurofibrillary tangles. This phenomenon is believed to have pathological consequences by promoting axonal transport deficits that ultimately lead to synaptic dysfunction and neuronal loss. To identify inhibitors of tau aggregation, a heparin-induced tau fibril formation assay was used that employed a recombinantly expressed fragment of tau, K18 (Q242-E372), bearing a P301L mutation (Gustke et al. 1994; Hong et al. 1998). This assay monitors tau fibrillization by Thioflavin T (ThT) fluorescence.
Gustke, N., B. Trinczek, et al. (1994). "Domains of tau protein and interactions with microtubules." Biochemistry 33(32): 9511-22.
Hong, M., V. Zhukareva, et al. (1998).
Li, W. and V. M. Lee (2006).
von Bergen, M., S. Barghorn, et al. (2001). "Mutations of tau protein in frontotemporal dementia promote aggregation of paired helical filaments by enhancing local beta-structure." J Biol Chem 276(51): 48165-74.
NCGC Assay Protocol Summary:
For screening, 2 uL/well human K18 P301L (15 uM unlabeled and 0.24 uM Alexa 594-labeled tau, final concentrations) in reagent buffer (100 mM sodium acetate pH 7) was dispensed into black solid 1536-well plates (Grenier) using a solenoid-based dispenser. Following transfer of 23 nL compound or DMSO vehicle by a pin tool, 2 uL/well heparin (20 uM final concentration) in reagent buffer was added and the plate centrifuged 15 s at 1000 RPM. Plates were incubated 6 hr at 37 C and then 1 uL/well ThT (30 uM final concentration) was added. After a 1 hr ambient incubation, the plates were read by an Envision (Perkin Elmer) to monitor ThT fluorescence (450/8 nm excitation and 510/23 nm emission).
Keywords: NIH Roadmap, MLPCN, MLI, MLSMR, NCGC, qHTS, tau, tauopathies, Alzheimer's disease, fibril, neurodegeneration, aggregation
% is set by controls: 0 for no effect and ±100 for the full control effect; potency is the fitted concentration of half-maximal effect.
Note: nearly all actives have a fitted effect of over 55% in size.

Potency, inactive:
Oc1ccccc1/C=N/n1c(-c2cccs2)n[nH]c1=S
O=C(Nc1ccccc1)Nc1ccccc1C(=O)NCc1ccco1
CNC(=S)Nc1ccc([N+](=O)[O-])cc1
CCCS(=O)(=O)N1CCC(n2c(C(F)(F)F)nc3cccnc32)CC1
COC(=O)N/N=C/c1ccc(-c2ccc(Cl)c(Cl)c2)o1
c1ccc(CNc2ncnc3[nH]ncc23)cc1
COc1cc(CNC2CCCC2)c(Br)cc1OCc1ccccc1
COCC(=O)N=Nc1c(O)[nH]c2ccccc12
COc1ccc(-c2nc(SCC(=O)N3CCCCC3C)n[nH]2)cc1 (stereo not given)
CCSc1ncnc2c(C#N)c3n(c12)CCCCC3
CCCCC(C(=O)OCC(=O)c1ccc(OC)cc1)N1C(=O)c2ccccc2C1=O (stereo not given)
CCCN(CCC)C(=O)Cn1c(=O)n(-c2ccc(Cl)cc2)c(=O)c2c3c(sc21)CCCCC3
CCOC(=O)c1c(C)oc2nc(C)nc(N(CC(C)C)CC(C)C)c12
Cc1cccc(C2CC(=O)Oc3c2c(=O)n(C)c2ccccc32)c1 (stereo not given)
CCN(CC)S(=O)(=O)c1ccc2c(c1)nc(CN(C)C(=O)Nc1ccc(Cl)cc1)n2C
CN1/C(=C\C(=O)c2oc3ccccc3c2N)C(C)(C)c2ccccc21
CCOc1ccc(C(=O)N2CCN(CCc3ccccn3)CC2)cc1
Cc1c(CNC(C)c2ccccc2)c(C(=O)O)c(C)n1Cc1c(F)cccc1Cl (stereo not given)
O=C(Nc1ccc(Oc2ccccc2)cc1)C1CCN(S(=O)(=O)c2ccc(Cl)cc2)CC1
COc1ccc(OC)c(NC(=O)CSC2=Nc3ccccc3C3=NC(CC(=O)NCc4ccc(F)cc4)C(=O)N23)c1 (stereo not given)
C=CCNC(=S)N/N=C/c1ccc(C)s1
COC(=O)c1ccc(C(=O)OC)c(NC(=S)N2CCCCC2)c1
CCc1cccc(CC)c1NC(=O)Cn1c(=O)c(-c2cc(C)ccc2NC(C)=O)nc2ccccc21
CCOc1ccc(C(NC(=O)c2cc(OC)c(OC)c(OC)c2)c2cc(Cl)c3cccnc3c2O)cc1 (stereo not given)
Cc1c2cnn(-c3ccccc3)c(=O)c2c(C)n1C(C)C(=O)Nc1ccc(Br)cc1F (stereo not given)
CCOC(=O)C1CCCN(C(=O)Cn2ncc3c(C)n(Cc4ccc(F)cc4)c(C)c3c2=O)C1 (stereo not given)
O=C(CSc1nc2c(c(=O)[nH]1)CN(Cc1ccc3c(c1)OCO3)CC2)Nc1cc(F)ccc1F
O=C(Nc1nnc(SCc2ccccc2)s1)c1ccco1
Cc1ccc(NC(=S)NCCN2CCOCC2)cc1
Cc1ccc(NC(=O)CN2CCC(C(N)=O)CC2)cc1[N+](=O)[O-]
COC(OC)c1ccnc(SCc2ccccc2Cl)n1
CCc1ccc(Sc2cc(C(=O)NCCCOC(C)C)c3ccccc3n2)cc1
C/C(=N\NC(=O)c1cccnc1)c1ccc(-c2ccccc2)cc1
COCCN(CCOC)C(=S)Nc1ccccc1Cl
CCCCN(CC)CCCNC(=O)c1nn(C)c2c1CSc1ccccc1-2
COc1ccc(OC)c(CCNC(=O)CCCn2c(=O)c3cccn3c3cccnc32)c1
CCCCN(C)c1nnc(NC(=O)Nc2ccc(Br)c(C)c2)s1
O=C(Nc1cnccn1)c1cccnc1
O=C(NCC(c1ccco1)S(=O)(=O)c1cccs1)c1ccc(F)cc1 (stereo not given)
CCC(=O)Nc1ccc(C)cc1-c1nc2ccccc2n(Cc2ccccc2)c1=O
COc1ccc2[nH]c3c(c2c1)CCN(C(=O)CCC1CCCC1)C3c1ccc(F)cc1 (stereo not given)
COc1cccc(CNC(=O)C(=O)NCC(c2cccs2)S(=O)(=O)c2ccccc2)c1 (stereo not given)
Cc1nc(N2CCOCC2)nc2c1CCCC2
CCN(CC)c1ccc(/C=N/Nc2nc(C)cc(C)n2)c(O)c1
COC(=O)c1ccc2c(c1)N(CC(=O)Nc1ccc(C)c(C)c1)C(=O)c1ccccc1S2
COc1ccc(-c2csc(NC(=O)COC(=O)c3ccc(Br)o3)n2)cc1
CCc1ccccc1NC(=O)c1ccc(F)c(S(=O)(=O)NC2CCCCCC2)c1
COc1ccc2oc(=O)c(C(=O)O)cc2c1
CCOC(=O)c1cc(Sc2ccccc2N)cc(C(=O)OCC)n1
CCOC(=O)Cc1csc(NC(=O)Nc2ccccc2)n1
CCn1c2c(c(=O)n3ncc(C(=O)N4CCN(c5ccccc5)CC4)c13)CN(Cc1ccc(OC)cc1)CC2
Cc1nc2ccccc2cc1O
CCOC(=O)c1c(-c2cccc(C)c2)csc1NC(=O)c1c(-c2ccccc2)noc1C
CC(=O)NCCC(=O)Nc1cc(S(=O)(=O)N2CCOCC2)ccc1N1CCOCC1
CCc1ccccc1NC(=O)Cn1c(=O)n(-c2cccc(C)c2)c(=O)c2c1c1cc(OC)ccc1n2C
Cc1ccc(CNS(=O)(=O)c2ccc(-c3cc(C(F)(F)F)on3)s2)cc1
CCc1cccc(NC(=O)CN(c2ccc(C)c(C)c2)S(=O)(=O)c2ccsc2C(=O)OC)c1
Cc1nc2ccc(S(=O)(=O)N(CC(=O)Nc3ccc(F)cc3)Cc3ccccc3)cc2s1
O=[N+]([O-])c1cccc(S(=O)(=O)N2CCCCCC2)c1
CCOc1ccccc1NC(=O)Cn1c(=O)n(Cc2ccccc2)c(=O)c2c(C)c(C(=O)N(C)C)sc21
CCOC(=O)c1csc(NC(=O)Nc2cccc(OC)c2)n1
Cc1[nH][nH]c(=O)c1C(c1ccc2c(c1)OCO2)c1c(C)[nH][nH]c1=O
O=C(CCSCc1cccc(F)c1)NCc1ccccc1
Cc1ccc(Nc2c(-c3ccc(C)s3)nc3ccccn23)cc1
O=C(NCc1ccccn1)c1cc(-c2ccccc2Cl)on1
COC(=O)c1cc(NC(=O)c2cnc(SC)nc2-c2ccccc2)cc(C(=O)OC)c1
COc1ccccc1N1CCN(C(=O)C2CCN(S(=O)(=O)c3c(C)noc3/C=C/c3ccc(C)cc3)CC2)CC1
CCCN(CCC)S(=O)(=O)c1ccc(C(=O)Nc2sc3c(c2C(=O)OC)CCN(CC)C3)cc1
CCn1cc(C(=O)NCc2ccc(C)cc2)c(=O)c2cc(S(=O)(=O)N3CCc4ccccc4C3)ccc21
COc1ccc(N2CCN(S(=O)(=O)c3ccc(-c4coc(C)n4)cc3)CC2)cc1
CCCn1c2ccccc2c2cnn(CC(=O)NCCCN3CCCCC3CC)c(=O)c21 (stereo not given)
O=C(CSCc1cnn(-c2ccccc2)c1-n1cccc1)NCc1ccc(Cl)cc1
O=C(c1cccc(Br)c1)N1CCN(Cc2cc(=O)n3nc(-c4ccccc4)sc3n2)CC1
Cc1ccc(NC(=O)Cn2nnc3sc4c(c3c2=O)CCC(C)C4)cc1 (stereo not given)
Cc1ccc(CCNC(=O)c2ccc(CNS(=O)(=O)c3ccc(C)cc3)cc2)cc1
CCOCCCn1c(SCC(=O)Nc2ccc(CC)cc2)nc2ccccc2c1=O

Potency, active:
CN(C)c1nc(=Nc2cccc(Cl)c2)ss1 25.1 µM
Nc1ccc(Nc2ccccc2)cc1 15.8 µM
COc1cc(/C=N\Nc2nc(-c3cccs3)c(NC(C)=O)s2)ccc1O 15.8 µM
CC1(OC(=O)CCc2ccccc2)C(=O)C=C2C=C(c3ccc(C#N)cc3)N(CCc3ccccn3)C=C2C1=O (stereo not given) 28.2 µM
Fc1ccc(Nc2nnns2)cc1 28.2 µM
COc1ccc2c(c1)C(C)=CC(C)(C)N2C(=O)Nc1ccccc1 28.2 µM
CN(C)N=Nc1ccc2nc[nH]c2c1 4.47 µM
CCSC1=C(C#N)C(=O)n2c1cc1c2CCCC1 25.1 µM
Cc1ccc(NS(=O)(=O)c2ccc(N/N=C/c3ccccc3OCC(=O)O)c([N+](=O)[O-])c2)c(C)c1 12.6 µM
COc1ccccc1Nc1c2c(nc3ccc(NC(=O)/C=C/c4cc(OC)c(OC)c(OC)c4)cc13)CCCC2 14.1 µM
COCCNC(=S)Nc1cc(S(=O)(=O)N2CCOCC2)ccc1N1CCCCC1 35.5 µM
O=[N+]([O-])c1c(NCCO)cc(Sc2nc3ccccc3s2)c2nonc12 12.6 µM
Cc1cccc(NC(=O)c2sc3nc4c(c(-c5ccco5)c3c2N)CCC4)c1 7.94 µM
O=[N+]([O-])c1cc([N+](=O)[O-])c2cccnc2c1O 12.6 µM
Cc1cc(C=O)c(C)n1-c1ccc(NC2CCCCC2)c([N+](=O)[O-])c1 14.1 µM
COC/C=C/C1=CC2=CC(=O)C(C)(OC(=O)CCC(=O)OC)C(=O)C2=CO1 (stereo not given) 15.8 µM
O=[N+]([O-])c1cc(S(=O)(=O)Nc2cccc(Cl)c2)ccc1N=Nc1c(O)[nH]c2ccccc12 10 µM
COc1cc(Br)cc(/C=N/c2ncn[nH]2)c1O 14.1 µM
Oc1ccc2ccccc2c1N=Nc1nccs1 7.94 µM
CC(=O)Oc1c2c(c3c(c1CC=C(C)C)O[C@@]14C(=CC5CC1C(C)(C)OC4(C/C=C(\C)C(=O)O)C5=O)C3=O)OC(C)(CCC=C(C)C)C=C2 (stereo not given in full) 31.6 µM
C/C(=N/Nc1nc(-c2ccccc2)c(CC(=O)O)s1)c1ccccc1 12.6 µM
O=c1[nH]c2ccccc2n2c(-c3ccccc3)nnc12 10 µM

activity, negative = inhibition, inactive:
CCCCC1=CC2=CC(=O)C(C)(OC(=O)CC)C(=O)C2=CN1CCCOC(C)C (stereo not given) 0.166% [at 11.5 µM]
CC1(OC(=O)CCc2ccccc2)C(=O)C=C2C=C(c3ccc(C#N)cc3)N(CCc3ccccn3)C=C2C1=O (stereo not given) 5.29% [at 11.5 µM]
